Results on 40 compounds are retold here after PubChem BioAssay (NCI).

Structures are written as SMILES. This is part of a sample that, as a whole, favours compounds with a hit. Of some 79,000 tested, about 15% had one in any assay. Unmarked numbers belong to inactive results. Calls of active or inactive are those of the source. Cut-off read from the data, not from the text of the source: active = growth inhibition above about 70%; inactive = the rest.

One assay is described as follows: NCI Yeast Anticancer Drug Screen. Data for the bub3 strain (AID 167). The note with it: S. cerevisiae bub3 mutant strain, at 50.0 µM, active compounds read high. Put shortly: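 Compounds were applied to a genetically altered yeast strain carrying a cell-cycle control defect. Growth inhibition was scored against vehicle-treated controls.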
With `COc1ccc(-n2c(N)c(C#N)c(C#N)c2-c2ccco2)cc1`, the growth inhibition was -25.4%.
On to `CCC(=N\NC(=S)NC)/C(C)=N\NC(=S)NC`, for which the growth inhibition is 9.1%.
Turning to `O=c1c2nn3c(=O)n(-c4ccccc4)c(=O)c3nn2c(=O)n1-c1ccccc1`, the growth inhibition is -24.7%.
`CC(=O)Nc1cccc(O)c1`: the growth inhibition is -8.7%.
In the case of `O=[N+]([O-])c1cccc(NSNc2cccc([N+](=O)[O-])c2)c1`, the growth inhibition is 6.45%.
As to `CN(C)CC1CCCC(CN(C)C)C1OC(=O)c1ccccc1` (stereo unspecified), the growth inhibition is 14.4%.
For the compound `CCCCOc1cc2c(cc1C(C)c1ccccc1)OCO2` (stereo unspecified), the growth inhibition is 15.8%.
Regarding `Cc1c(Cl)cccc1NC(=O)C(=O)C(C(=O)c1ccccc1-c1ccccc1)C1OC(=O)c2ccccc21` (stereo unspecified), the growth inhibition was 11.9%.
Take `CCCCCCCCCCCCCCCCC/C(CC)=N/Nc1ccc([N+](=O)[O-])cc1[N+](=O)[O-]`: the growth inhibition was -3.2%.
In the case of `CC(Br)C(=O)c1ccc2ncccc2c1` (stereo unspecified), the growth inhibition is 12.8%.
`CCN1CCC(O)(c2ccc(Oc3ccc(F)cc3)cc2)C(C(=O)c2ccc(Oc3ccc(F)cc3)cc2)C1` (stereo unspecified): the growth inhibition was 5.65%.
For `O=c1[nH]c(=O)n(CCCCOc2ccccc2)cc1-c1ccccc1`, the growth inhibition is 12.1%.
Regarding `FC(F)(F)c1cccc(C2SCc3nc4ccccc4n32)c1` (stereo unspecified), the growth inhibition is 23.9%.
As for `CCOC(=O)C(=O)Nc1ccc2cc(OC)ccc2c1C#N`, the growth inhibition was 19.4%.
On the same count and under the same terms, for `CCc1nc2c([nH]1)C(=O)c1ccccc1C2=O` the value was 18.7%; for `CCOC(=O)C(F)C(C)=O` (stereo unspecified), 99.5% (active); for `CN(/N=C/c1ccccn1)C1=NCCCN1`, -5.4%.
Same read-out and setting: for `CC(C)CC(N)C(=O)NC(Cc1cc2ccccc2[nH]1)C(=O)O` (stereo unspecified) the value was 5.2%; for `N#CC[N+]1(Cc2ccccn2)CCCC1`, -2.5%; for `Cc1cccc2c(/C=C/c3ccc(N(C)C)cc3)ccnc12`, 2.85%.
In the case of `CC(=O)n1nnc(CC#N)c1-c1ccccc1`, the growth inhibition was -23.2%.

Another assay can be described thus: NCI Yeast Anticancer Drug Screen. Data for the mlh1 rad18 strain (AID 175). The note with it: S. cerevisiae mlh1 rad18 strain growth inhibition; at 50.0 µM; active compounds read high. Put shortly:
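A repair-deficient yeast strain is exposed to test compound, and growth is scored relative to vehicle-treated controls.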
Take `CCOC(=O)C(NC(C)=O)C(C)O` (stereo unspecified): the growth inhibition was -0.75%.
For the compound `NC(=O)/C(=N/O)c1ccccc1`, the growth inhibition was -7.6%.
Consider `CC1CC(C)(C)C(C[NH-])C1[NH-].[Cl][Pt+2][Cl]` (stereo unspecified), for which the growth inhibition was 28.1%.
Still for that read-out and setting: for `NC1C2C3C=CC(C3)C12` (stereo unspecified) the value was 8.95%.
In the case of `CC(=O)Nc1cccc2c(OC(C)=O)cccc12`, the growth inhibition is -4.1%.
On to `N#Cc1c(-c2ccco2)cc(-c2ccccc2)[nH]c1=O`, for which the growth inhibition was 25.6%.
On the same count and under the same terms, then `COn1c(-c2ccccc2)nc2c1C(=O)N(C)CN2C`, with 5.4%; and `CCCCCC(=O)OCCCCCO`, with -4.7%; and `O=C1CCSC(=S)N1c1ccc(F)cc1F`, with -1.15%.
As for `O=C(Cc1ccccc1)N(c1ccccc1)c1ccccc1`, the growth inhibition was 5.9%.
Take `CCCCN(CCCC)Cc1ccnc(C)c1O`: the growth inhibition is 7.9%.
Consider `COc1ccc2nc(NC(=O)Nc3ccc(Cc4ccc(NC(=O)Nc5nc6ccc(OC)cc6s5)cc4)cc3)sc2c1`, for which the growth inhibition was -12%.
For `N#Cc1c(N)nc2c3c1NC(=O)C(C(N)=O)C3c1ccccc1O2` (stereo unspecified), the growth inhibition is -22.4%.
Regarding `C/C(CC(=O)Nc1ccccn1)=N\c1ccccn1`, the growth inhibition was 9.95%.
As to `CCc1cc(CSc2ccc(Cl)cc2)ccc1N`, the growth inhibition is 98.2% (active).
Take `C=CCO[Si](OCC=C)(OCC=C)OCC=C`: the growth inhibition is 3.9%.
Take `CC(=O)c1sc2c(c1OC(=O)c1ccc(Cl)cc1)c(=O)n(-c1ccccc1)c(=S)n2-c1ccccc1`: the growth inhibition is 9.05%.
Turning to `OCC1CC=CCC1` (stereo unspecified), the growth inhibition is 11.6%.
Take `C=CCNCC(O)C(F)(F)C(F)(F)C(F)(F)C(F)(F)C(F)(F)C(F)(F)F` (stereo unspecified): the growth inhibition was 27.6%.
Same read-out and setting: for `COc1ccc(-n2c(N)c(C#N)c(C#N)c2-c2ccco2)cc1` the value was -39%; for `CCC(=N\NC(=S)NC)/C(C)=N\NC(=S)NC`, -14.2%; for `O=c1c2nn3c(=O)n(-c4ccccc4)c(=O)c3nn2c(=O)n1-c1ccccc1`, -3.05%.
As for `CC(=O)Nc1cccc(O)c1`, the growth inhibition is 22.6%.
On the same count and under the same terms, for `O=[N+]([O-])c1cccc(NSNc2cccc([N+](=O)[O-])c2)c1` the value was 11%.
As to `CN(C)CC1CCCC(CN(C)C)C1OC(=O)c1ccccc1` (stereo unspecified), the growth inhibition is 50.9%.
Turning to `CCCCOc1cc2c(cc1C(C)c1ccccc1)OCO2` (stereo unspecified), the growth inhibition was 14.8%.
`Cc1c(Cl)cccc1NC(=O)C(=O)C(C(=O)c1ccccc1-c1ccccc1)C1OC(=O)c2ccccc21` (stereo unspecified): the growth inhibition is -23%.
Turning to `CCCCCCCCCCCCCCCCC/C(CC)=N/Nc1ccc([N+](=O)[O-])cc1[N+](=O)[O-]`, the growth inhibition is -9.1%.
Regarding `CC(Br)C(=O)c1ccc2ncccc2c1` (stereo unspecified), the growth inhibition is 12.8%.
On to `CCN1CCC(O)(c2ccc(Oc3ccc(F)cc3)cc2)C(C(=O)c2ccc(Oc3ccc(F)cc3)cc2)C1` (stereo unspecified), for which the growth inhibition is 29.9%.
In the case of `O=c1[nH]c(=O)n(CCCCOc2ccccc2)cc1-c1ccccc1`, the growth inhibition was 5.9%.
For the compound `FC(F)(F)c1cccc(C2SCc3nc4ccccc4n32)c1` (stereo unspecified), the growth inhibition was 21.7%.
The same measure, in the same setting: for `CCOC(=O)C(=O)Nc1ccc2cc(OC)ccc2c1C#N` the value was -17.8%; for `CCc1nc2c([nH]1)C(=O)c1ccccc1C2=O`, 42%; for `CCOC(=O)C(F)C(C)=O` (stereo unspecified), 91.8% (active).
Same read-out and setting: for `CN(/N=C/c1ccccn1)C1=NCCCN1` the value was -27%; for `CC(C)CC(N)C(=O)NC(Cc1cc2ccccc2[nH]1)C(=O)O` (stereo unspecified), -0.4%; for `N#CC[N+]1(Cc2ccccn2)CCCC1`, -7.8%.
Same read-out and setting: then `Cc1cccc2c(/C=C/c3ccc(N(C)C)cc3)ccnc12`, with -11.4%; and `CC(=O)n1nnc(CC#N)c1-c1ccccc1`, with -15.3%.
